NLRP3 yeast inh: NALP3 inflammasome inhibitors in reconstituted yeast, primary screen, luminescence, uHTS. AID 2825, 2010. actives 0.39% (n = 330,000). inhibition, % at 10 µM. Yeast reconstituted NLRP3/ASC/caspase-1, beta-gal luminescence, 24 h;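 active = inhibition of 50% or more; inactive = inhibition below 50%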
PfHsp90 set2: growth inhibition of PfHsp90-expressing yeast, primary screen, antimalarial PfHsp90 inhibitor project, S. cerevisiae, BacTiter-Glo luminescence, single point, set 2 | BacTiter-Glo ATP, 48 h; yeast lacking PDR1 and PDR3 efflux regulators | inhibition, % at 9.4 µM | actives 0.32% (n = 310,000);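 active = every replicate shows inhibition above about 80%, whatever the replicate mean, limit read from the data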
tim23-1 inh: growth inhibitors of tim23-1 mutant yeast, primary screen, luminescence, uHTS | inhibition, % at 20 µM | AID 463212, 2010 | actives 1.3% (n = 330,000) | S. cerevisiae tim23-1 growth, BacTiter-Glo luminescence, 24 h;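 active = growth inhibition of the mutant yeast at or above 50%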;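 also: temperature-sensitive mutant grown at 25 °C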
TIM10 inh: growth inhibitors of isogenic TIM10 control yeast, primary screen, counter-screen for tim10-1 yeast inhibitor project, luminescence, uHTS; AID 463195, 2010; actives 1.4% (n = 330,000); inhibition, % at 10 µM; S. cerevisiae TIM10 strain growth, BacTiter-Glo luminescence, 24 h;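 active = inhibition of 40% or more at the single tested concentration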;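 also: wild-type TIM10 isogenic control strain grown at permissive 25 °C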
tim10-1 inh: growth inhibitors of tim10-1 mutant yeast, primary screen, luminescence, uHTS; S. cerevisiae tim10-1 ts strain growth, BacTiter-Glo, 24 h; inhibition, % at 20 µM; actives 2.2% (n = 330,000); AID 463190, 2010;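 active = inhibition of at least 40%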;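 also: mutant grown at 25 °C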
tim10-1 confirm: growth inhibitors of tim10-1 mutant yeast, confirmation, single concentration, luminescence, S. cerevisiae | shares compounds with tim10-1 inh | AID 463213, 2010 | actives 56% (n = 7,400) | inhibition, % at 20 µM | S. cerevisiae tim10-1 ts strain growth, BacTiter-Glo, 24 h;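 active = inhibition of yeast growth at or above a set limit in either of two repeat tests at 20 µM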;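 also: tim10-1 mutant grown at permissive 25 °C to find synthetic lethal compounds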
tim10 confirm: growth inhibitors of wild-type TIM10 yeast, confirmation, counter-screen for tim10-1 synthetic lethality project, single concentration, luminescence, S. cerevisiae; shares compounds with TIM10 inh; S. cerevisiae tim10 strain growth, BacTiter-Glo luminescence, 24 h; inhibition, % at 10 µM; actives 63% (n = 4,600); AID 463215, 2010;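 active = inhibition of yeast growth at or above a set limit in either of two replicates at 10 µM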; also: this counterscreen used the strain with wild-type TIM10
tim23-1 confirm: tim23-1 mutant yeast growth inhibitors, confirmation, luminescence, single concentration; shares compounds with tim23-1 inh; S. cerevisiae tim23-1 growth, BacTiter-Glo luminescence, 24 h; inhibition, % at 20 µM; actives 83% (n = 4,400); AID 463218, 2010;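 active = inhibition above about 39% in either of two replicate wells at 20 µM, limit read from the data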;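 also: temperature-sensitive tim23-1 mutant grown at 25 °C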
Each line names hits and unclear results; the compound was inactive in the other large screens (follow-up assays come after a bar, where shown). A selection: hits, their analogues and other compounds. The true share with any hit is near 3.7%.

Cc1ccc(C)c(NC(=O)NNS(=O)(=O)c2ccc(C)c(C)c2)c1	none
Cc1ccc(S(=O)(=O)N2CC(=O)N3CCN(CCN)C3C2)cc1 (centres undefined)	none (no result: PfHsp90 set2)
O=C(CCC1CCCC1)NCCS(=O)(=O)N1CCN(c2ccccc2F)CC1	none
O=C(OCc1nnc(-c2ccccc2)o1)c1ccc([N+](=O)[O-])s1	tim23-1 inh 56, TIM10 inh 79, tim10-1 inh 57 | tim10-1 confirm 68 | tim10 confirm 86 | tim23-1 confirm 73
COc1ccc(CC(=O)O/N=C(\N)Cc2ccc(OC)cc2)cc1	none
N/C(=N\OC(=O)N1c2ccccc2Sc2ccccc21)c1ccccc1	tim23-1 inh 66, TIM10 inh 84, tim10-1 inh 61 | tim10-1 confirm 48 | tim10 confirm 85 | tim23-1 confirm 50
CC(C)C(=NO)c1ccccc1	none (no result: NLRP3 yeast inh, tim23-1 inh, TIM10 inh, tim10-1 inh)
O=C(Nc1nc(-c2cccs2)c(C(=O)C(F)(F)F)s1)c1ccco1	tim23-1 inh 62, TIM10 inh 56, tim10-1 inh 56 | tim10-1 confirm 73 | tim10 confirm 59 | tim23-1 confirm 79
CCOc1ccc(S(=O)(=O)N2CCN(C(=O)C3CCC3)CC2)cc1	none
Cc1cc(C)n(-c2nc3ccccc3c(=O)n2OCC#N)n1	none
CN(CC(=O)Nc1ccc(Cl)c(Cl)c1)C1CCCCC1	none
Cc1ccc(-c2nc(Nc3ccc(N4CCOCC4)cc3)c3ccccc3n2)cc1	none
C[C@@H]1C=CC(=O)O[C@@H]1c1ccc(Cl)cc1	tim23-1 inh 56, TIM10 inh 43, tim10-1 inh 45 (no result: PfHsp90 set2) | tim10-1 confirm 41 | tim10 confirm 41 | tim23-1 confirm 40
Cc1ccccc1/C(N)=N/OC(=O)c1cccs1	tim23-1 inh 68, TIM10 inh 70, tim10-1 inh 61 | tim10-1 confirm 50 | tim10 confirm inactive | tim23-1 confirm 48
CC1=NN(c2cccc(C(=O)O)c2)C(=O)/C1=C\C=C/c1ccccc1	tim23-1 inh 53, TIM10 inh 47, tim10-1 inh 43 (no result: PfHsp90 set2) | tim10-1 confirm 47 | tim10 confirm 42 | tim23-1 confirm 62
Cc1ccc(C)c(C(=O)Cn2c(NCCO)nc3ccccc32)c1	none
CCCCCC/C(=N/O)c1ccccn1	tim23-1 inh 60, TIM10 inh 57, tim10-1 inh 42 | tim10-1 confirm inactive | tim10 confirm inactive | tim23-1 confirm 52
CC(C)(C)c1ccc(S(=O)(=O)N2CCN(CCC#N)CC2)cc1	tim23-1 inh 51, tim10-1 inh 50 (no result: PfHsp90 set2) | tim10-1 confirm inactive | tim23-1 confirm inactive
Cc1c(C)c2ccc(OC3CCCCC3=O)cc2oc1=O (centres undefined)	none
COc1ccc(C2/C(=C(/O)c3ccc4c(c3)CC(C)O4)C(=O)C(=O)N2CCCn2ccnc2)cc1OC (centres undefined)	none (no result: NLRP3 yeast inh, tim23-1 inh, TIM10 inh, tim10-1 inh)
CCN(c1ccccc1)S(=O)(=O)c1ccc(Cl)c(C(=O)NCc2ccco2)c1	none
CCC1(c2ccccc2)NC(=O)N(CC(=O)N2CCN(S(=O)(=O)c3ccccc3)CC2)C1=O (centres undefined)	none
N#C/C(=C\c1ccc(Cl)c([N+](=O)[O-])c1)c1ccccn1	tim23-1 inh 60, TIM10 inh 64, tim10-1 inh 54 | tim10-1 confirm 66 | tim10 confirm 73 | tim23-1 confirm 69
CC1=NN(C(N)=S)C(=O)C1N=Nc1cccc(Cl)c1C (centres undefined)	tim23-1 inh 57, tim10-1 inh 43 | tim10-1 confirm 43 | tim23-1 confirm 62
COc1ccc2c(c1)CC/C(=C/c1ccccn1)C2=O	tim23-1 inh 58, TIM10 inh 56, tim10-1 inh 55 | tim10-1 confirm 54 | tim10 confirm 60 | tim23-1 confirm 52
CCCCn1nnc(NC(=O)c2ccc(-c3cccc(Cl)c3)o2)n1	tim23-1 inh 72, TIM10 inh 45, tim10-1 inh 50 | tim10-1 confirm 51 | tim10 confirm 47 | tim23-1 confirm 74
C#CCOCCOCCOCCNc1nc(N2CCN(C(=O)CCCCCCCCCCNC(=O)[C@H](CCCCN)n3cc(CCCC(=O)O)nn3)CC2)nc(N2CCN(C(=O)CCCCCCCCCCNC(=O)[C@H](CCCCN)n3cc(CCCC(=O)O)nn3)CC2)n1	none
Cc1nn(-c2ccccc2)c(C)c1/C=N/Nc1nc2ccccc2[nH]1	tim23-1 inh 52, TIM10 inh 48, tim10-1 inh 45 | tim10-1 confirm inactive | tim10 confirm inactive | tim23-1 confirm 41
O=C(Cc1ccc(Br)cc1)OCC(=O)N1CCOCC1	none (no result: PfHsp90 set2)
Oc1ccccc1-c1cc(-c2ccccc2Cl)[nH]n1	tim23-1 inh 76, TIM10 inh 64, tim10-1 inh 73 (no result: PfHsp90 set2) | tim10-1 confirm 53 | tim10 confirm 58 | tim23-1 confirm inactive
O=C(CCN1C(=O)/C(=C/c2ccccc2Cl)SC1=S)NCCc1ccc(O)cc1	none
CCCOc1ccccc1/C=C(\C#N)C(=O)Nc1cccnc1	tim23-1 inh 85, TIM10 inh 54, tim10-1 inh 73 | tim10-1 confirm 48 | tim10 confirm 46 | tim23-1 confirm 71
O=C(CS(=O)(=O)Cc1ccccc1)NCc1ccccc1Cl	none
O=C(N/N=C/c1ccc(F)cc1)c1c(O)c2ccccc2[nH]c1=O	none
COc1ccc(OC)c(-c2[nH]nc3c2C(c2ccco2)C(C#N)=C(N)O3)c1 (centres undefined)	none
c1ccc(COc2ncnc3c2ncn3CCCNCc2ccc3c(c2)OCO3)cc1	none (no result: NLRP3 yeast inh, tim23-1 inh, TIM10 inh, tim10-1 inh)
O=C(CSc1ccccc1)N1CCCC(N2CCN(c3cccc(Cl)c3)CC2)C1 (centres undefined)	none (no result: PfHsp90 set2)
O=c1cc(CN2CCc3ccccc32)c2ccc(O)cc2o1	tim23-1 inh 51, tim10-1 inh 44 | tim10-1 confirm 32 | tim23-1 confirm 48
